From PubChem BioAssay AID686978 (National Center for Advancing Translational Sciences (NCATS), 2013)
Several values for one entry are separate records, joined by “and”; a condition that tells them apart may be missing. Identical values can stand only once. The campaign covered roughly 420,000 compounds. About 64,000 (15%) were called active. Not shown: some 27% with an inconclusive outcome. Calls come from the whole dose curve; as a rule, active = well fitted inhibition curve with a large enough effect; inconclusive = small, poorly fitted or top-dose-only effect; inactive = flat fitted curve, though single readings scatter. The list is a sample of the results. The source holds several records for some structures; these can differ, active in one and inactive in another.

Assay: qHTS for Inhibitors of human tyrosyl-DNA phosphodiesterase 1 (TDP1): qHTS in cells in absence of CPT; note: nearly all actives have a fitted effect of over 55% in size
Conditions: DT40 Tdp1-/- hTDP1 cells, no CPT, ATP luminescence, 48 h; activity change, negative = growth inhibition: at 46.2 µM (top of the series)
In short: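 Growth kinetics read by CellTiter-Glo luminescence after ≥48 hr at 37 °C. Cells: DT40 Tdp1-/- stably carrying human TDP1, 400 per well, compound exposure in the absence of CPT (DMSO vehicle).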
% is set by controls: 0 for no effect and ±100 for the full control effect; potency is the fitted concentration of half-maximal effect.

Row | SMILES | activity change, negative = growth inhibition | Potency
1 | CC1CCN(C2=NC(=O)/C(=C/c3cn[nH]c3-c3ccccc3)S2)CC1 | – | 14.6 µM (active)
2 | COc1cc2[nH]c(=O)n(CCC(=O)NC3CCN(Cc4ccccc4)CC3)c(=O)c2cc1OC | 5.02% (inactive) | –
3 | C[C@H](NC(=O)OC(C)(C)C)c1nnc(SCC(=O)Nc2ccc(Br)cc2)o1 | -16.3% (inactive) | –
4 | CCOC(=O)c1nnn2c3ccccc3c(=O)n(C)c12 | 2.33% (inactive) | –
5 | COC(=O)CSc1nc(C2CC2)nc2ccccc12 | -3.67% (inactive) | –
6 | COc1ccc(/C=C/C(=O)OCC(=O)NCc2cccs2)cc1OC | -1.48% (inactive) | –
7 | Cc1ccc(S(=O)(=O)n2nc(C)c(S(=O)(=O)N3CCCCCC3)c2C)cc1 | -4.52% (inactive) | –
8 | CCCCNc1c(-c2cccc(Sc3ccc(OC)cc3)c2)nc2ccccn12 | – | 20.6 µM (active)
9 | Cc1nc(NC(=O)CCC(=O)O)sc1C(=O)N(C)C | -11.7% (inactive) | –
10 | Cc1ccc(NC(=S)NC(=O)c2ccc(-c3ccccc3)cc2)cc1 | – | 4.61 µM (active)
11 | CCC(C)(C)c1ccc(OCC(=O)N(C)C)c(C(C)(C)CC)c1 | – | 18.4 µM (active)
12 | O=C(CSc1nc2ccc(Nc3nc(N4CCOCC4)nc(N4CCOCC4)n3)cc2s1)NCc1ccco1 | – | 13 µM (active)
13 | O=C(COC(=O)Cn1cnc2ccccc2c1=O)NCc1ccccc1Cl | 2.41% (inactive) | –
14 | O=c1oc2cc(O)ccc2cc1-c1ccc(F)cc1 | – | 14.6 µM (active)
15 | CCOC(=O)CNC(=O)CSc1ccc2nnc(-c3cccnc3)n2n1 | -1.35% (inactive) | –
16 | CCOc1ccc(-n2cnnn2)cc1S(=O)(=O)N1CCC(C)CC1C (stereo not given) | -22.2% (inactive) | –
17 | Cc1ccc(-n2ccc(=O)c(C(=O)O)n2)cc1 | -6.98% (inactive) | –
18 | CC1(C)CC(=O)C(N=Nc2c(F)cccc2F)=C(O)C1 | -7.33% (inactive) | –
19 | CC(N)(C(=O)O)c1ccc(-c2nn[nH]n2)cc1 (stereo not given) | -9.19% (inactive) | –
20 | CNc1cnc(-c2cc(OC)c(OC)c(OC)c2)cn1 | 10.9% (inactive) | –
21 | O=C(O)CN(Cc1ccco1)S(=O)(=O)c1ccc(F)cc1 | 2.93% (inactive) | –
22 | COc1ccc(C(=O)Nc2ccc(NC(=O)C(C)C)nc2)cc1 | -7.31% (inactive) | –
23 | Cc1cccc(-n2ncc(Cl)c(Cl)c2=O)c1 | – | 4.11 µM (active)
24 | N#CCSc1nc(-c2ccccc2)nc2ccc(F)cc12 | -14% (inactive) | –
25 | COc1ccc(OC)c(S(=O)(=O)NCCC(C)C)c1 | -21.6% (inactive) | –
26 | Nc1ccc(C(=O)Nc2ccccc2N)cc1 | – | 2.37 µM (active) and 3.26 µM (active)
27 | Cc1ccc(C)c(OCCC(=O)OCC(=O)c2ccc3c(c2)NC(=O)CO3)c1 | 4.85% (inactive) | –
28 | CCOc1ccc(NC(=O)c2cccc3c2C(=O)N(CC2CCCO2)C3)cc1 (stereo not given) | -27.1% (inactive) | –

Row | SMILES | activity change, negative = growth inhibition | Potency
29 | O=C(N/N=C/c1c[nH]c2ccccc12)c1ccccc1O | -15.3% (inactive) | –
30 | Cc1cc(C)cc(C(=O)OCC(=O)NCCNC(=O)COC(=O)c2cc(C)cc(C)c2)c1 | -4.36% (inactive) | –
31 | C/C(CC(=O)Nc1ccc(Cl)cc1)=N\NC(=O)C(=O)NCCO | -17% (inactive) | –
32 | CCN1C(=O)C(=O)N(CC(=O)Nc2cc(C)ccc2C)C1=O | 1.3% (inactive) | –
33 | NNC(=O)c1cccc(COCC(F)(F)C(F)F)c1 | 0.0307% (inactive) | –
34 | CC(C)NC(=O)Nc1ccc2c(c1)C(=O)N([C@H](C)CO)C[C@H](C)[C@@H](CN(C)Cc1ccc(C(F)(F)F)cc1)OCCCC[C@@H](C)O2 | -20.4% (inactive) | –
35 | Cc1cc(C)c2c(Cn3ccnc3)cc(=O)oc2c1 | -22.5% (inactive) | –
36 | COc1cc(NS(=O)(=O)c2cccs2)cc(OC)c1 | -16.9% (inactive) | –
37 | O=C(COC(=O)c1ccncc1)c1ccccc1 | -1.61% (inactive) | –
38 | Cn1c(C(=O)O)ccc1S(=O)(=O)N(Cc1ccccc1)Cc1ccccc1 | 1.26% (inactive) | –
39 | C/C(=N\NC(=O)c1ccc(CSc2nc(C)cc(C)n2)cc1)C1CCCCC1 | -16.8% (inactive) | –
40 | COC(=O)c1cn(C(=O)c2ccc(Cl)cc2)c2ccccc12 | -12.8% (inactive) | –
41 | CCOc1ccc(S(=O)(=O)N2CCN(C(=S)NCC3CCCO3)CC2)cc1 (stereo not given) | -17.7% (inactive) | –
42 | CC(C)(C)OC(=O)N(Cc1ccco1)S(=O)(=O)c1ccccc1Br | 3% (inactive) | –
43 | CCOc1ccc(-n2c(O)c(/C=N/c3ccnn3Cc3ccncc3)c3ccccc3c2=O)cc1 | 3.46% (inactive) | –
44 | Cn1c(CC(=O)Nc2ccccc2)nnc1SCC(=O)c1ccccc1 | 1.42% (inactive) | –
45 | CC(=O)c1ccc(NC(=O)C2CCN(S(=O)(=O)c3c(C)noc3/C=C/c3ccc(C)cc3)CC2)cc1 | -14.2% (inactive) | –
46 | Cc1ccc(S(=O)(=O)N2CCC(=O)N([C@H](COCc3ccccc3)Cc3ccccc3)CC2)cc1 | – | 18.4 µM (active)
47 | Cc1ccccc1CNC(=O)Cn1c(C)c2cnn(-c3ccccc3)c(=O)c2c1C | -15.3% (inactive) | –
48 | CC(C)CC(=O)Nc1nnc(S(=O)(=O)N(C)c2ccc(Cl)cc2)s1 | – | inactive and 326 nM (active)
49 | CCN(CCCCOC(=O)c1ccc(OC)c(OC)c1)C(C)Cc1ccc(OC)cc1 (stereo not given) | -25% (inactive) | –
50 | CCC(=O)Nc1ccc(-c2ccc(N3CCCCC3)nn2)cc1 | -24.9% (inactive) | –
51 | NC(=O)C1CCN(C(=O)/C(=C/c2ccco2)NC(=O)c2ccccc2)CC1 | 2.41% (inactive) | –
52 | CCCCn1nc(C(=O)N2CCc3ccccc32)c2ccccc2c1=O | – | 16.4 µM (active)
53 | CCCc1nc2c(C)cc(-c3nc4ccccc4n3C)cc2n1Cc1ccc(-c2ccccc2C(=O)O)cc1 | -19.6% (inactive) | –
54 | COc1cccc(/C=C/C(=O)Nc2ccc3c(c2)OCCO3)c1 | -13.1% (inactive) | –
55 | O=C(COC(=O)c1c(Cl)cccc1Cl)Nc1cccc(S(=O)(=O)NC2=NCCCCC2)c1 | 13.1% (inactive) | –
